A short description of assay [1]: yeast TOR pathway RPL19A-GFP modulators, primary screen, cell-based, S. cerevisiae, multiplex flow cytometry (AID 1862; in the data active = percent of DMSO control GFP below about 86%;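 note: lower values mimic rapamycin by blocking the RPL19A rise seen in DMSO cells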). The following applies: S. cerevisiae RPL19A-GFP strain, flow cytometry fluorescence, 3 h; at 10 µM; stronger effect = lower value.
Assay [2] is described as follows: modulators of MEP2-GFP levels in yeast, primary screen, S. cerevisiae, multiplex flow cytometry (AID 1867;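 active = GFP response, as percent of the DMSO control, above the screen-wide mean plus 3 SD, about 139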;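 note: median GFP channel fluorescence of barcode-gated MEP2-GFP cells measured by flow cytometry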). The following applies: S. cerevisiae MEP2-GFP strain, 3 h, at 10 µM, stronger effect = higher value, 100% means same as DMSO wells. Background: Flow cytometry measures light scatter and fluorescence of single cells or particles in a stream.
The nature of assay [3]: modulators of CIT2-GFP expression in yeast, primary screen, S. cerevisiae, GFP fusion, multiplex flow cytometry (AID 1870;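 active = percent response above a set limit, the screen-wide mean plus 3 SD, cut at about 130% in these data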;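 note: barcoded CIT2-GFP strain pooled with four other GFP strains with rapamycin as positive control; median GFP fluorescence per well over plate mean of DMSO wells so 100% = DMSO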). The settings on record: 3 h, at 10 µM, stronger effect = higher value.
The nature of assay [4]: modulators of LAP4-GFP expression in yeast, primary screen, S. cerevisiae, multiplex flow cytometry (AID 1873;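 active = GFP signal, as percent of the solvent control, above the screen mean plus 3 SD, about 149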). The settings on record: 3 h, at 10 µM, stronger effect = higher value.
Assay [5] in a line: modulators of AGP1-GFP expression in yeast TOR pathway, primary screen, cell-based, multiplex flow cytometry, S. cerevisiae (AID 1887;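 active = GFP signal above the screen-wide mean plus 3 SD, that is over about 124.5% of the solvent control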;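 note: AGP1-GFP fusion strain of S. cerevisiae within a five-strain barcoded multiplex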). The following applies: 3 h, at 10 µM, stronger effect = higher value.
Assay [6] can be described thus: inhibitors of CD8+ T cell-vesicle binding, pilot screen, LFA-1/ICAM-1 modulator project, MLPCN validation set, flow cytometry (AID 2523;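 active = response below a set limit, under 55% cells CD8-positive and vesicle-bound, and CD8 cells' 90th-percentile brightness under 279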;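 for vesicle binding response: mean PE anti-B7-1 fluorescence of CD8+ cells relative to row control; 100% = QL9-loaded vesicles with DMSO vehicle in the same plate row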). The following applies: 2C mouse CD8+ T cells, at 7 µM, stronger effect = lower value; double positive events: measured here: CD8+/vesicle+ event percentage.
In assay [7] the target is Integrin beta-1 (Homo sapiens) + Integrin alpha-4 (Homo sapiens) (UniProt P13612+P05556). Kind of assay: inhibition of HUTS-21 binding to VLA-4, pilot screen, VLA-4 allosteric modulator project, U937 cells, HUTS-21 mAb, flow cytometry, validation set (AID 2674;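 active = inhibition above 50%, about 3 SD of the validation set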;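 note: antibody binding induced by the VLA-4 ligand LDV present at three times its Kd; 0% = LDV ligand with antibody and no compound and 100% = antibody without LDV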). The settings on record: HUTS-21 LIBS mAb binding, at 6.7 µM, stronger effect = higher value, binding induced by LDV ligand.
Chain of Integrin beta-1 (Homo sapiens) + Integrin alpha-4 (Homo sapiens) (P05556 whole entry, looked up): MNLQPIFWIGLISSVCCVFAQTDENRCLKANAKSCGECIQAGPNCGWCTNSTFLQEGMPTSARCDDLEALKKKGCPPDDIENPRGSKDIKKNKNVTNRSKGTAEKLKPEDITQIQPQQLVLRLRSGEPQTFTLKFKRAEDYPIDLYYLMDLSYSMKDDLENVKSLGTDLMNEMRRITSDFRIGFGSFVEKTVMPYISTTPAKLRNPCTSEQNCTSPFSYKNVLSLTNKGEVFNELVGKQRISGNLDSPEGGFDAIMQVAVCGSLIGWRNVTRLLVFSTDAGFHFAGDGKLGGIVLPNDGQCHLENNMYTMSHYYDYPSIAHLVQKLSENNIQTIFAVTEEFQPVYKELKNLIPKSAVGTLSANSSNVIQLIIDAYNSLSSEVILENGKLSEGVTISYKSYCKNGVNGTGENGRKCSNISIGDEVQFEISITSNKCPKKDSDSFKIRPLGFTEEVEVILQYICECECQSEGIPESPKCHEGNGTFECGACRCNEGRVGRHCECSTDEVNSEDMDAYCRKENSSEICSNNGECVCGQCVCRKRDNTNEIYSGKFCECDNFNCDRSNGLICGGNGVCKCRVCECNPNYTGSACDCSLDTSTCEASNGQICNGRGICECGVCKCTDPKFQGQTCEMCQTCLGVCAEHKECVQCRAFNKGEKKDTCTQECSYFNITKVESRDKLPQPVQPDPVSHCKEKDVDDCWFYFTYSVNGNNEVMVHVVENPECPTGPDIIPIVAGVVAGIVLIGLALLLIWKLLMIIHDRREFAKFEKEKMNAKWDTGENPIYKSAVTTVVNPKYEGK
Chain of Integrin beta-1 (Homo sapiens) + Integrin alpha-4 (Homo sapiens) (P13612 whole entry, looked up): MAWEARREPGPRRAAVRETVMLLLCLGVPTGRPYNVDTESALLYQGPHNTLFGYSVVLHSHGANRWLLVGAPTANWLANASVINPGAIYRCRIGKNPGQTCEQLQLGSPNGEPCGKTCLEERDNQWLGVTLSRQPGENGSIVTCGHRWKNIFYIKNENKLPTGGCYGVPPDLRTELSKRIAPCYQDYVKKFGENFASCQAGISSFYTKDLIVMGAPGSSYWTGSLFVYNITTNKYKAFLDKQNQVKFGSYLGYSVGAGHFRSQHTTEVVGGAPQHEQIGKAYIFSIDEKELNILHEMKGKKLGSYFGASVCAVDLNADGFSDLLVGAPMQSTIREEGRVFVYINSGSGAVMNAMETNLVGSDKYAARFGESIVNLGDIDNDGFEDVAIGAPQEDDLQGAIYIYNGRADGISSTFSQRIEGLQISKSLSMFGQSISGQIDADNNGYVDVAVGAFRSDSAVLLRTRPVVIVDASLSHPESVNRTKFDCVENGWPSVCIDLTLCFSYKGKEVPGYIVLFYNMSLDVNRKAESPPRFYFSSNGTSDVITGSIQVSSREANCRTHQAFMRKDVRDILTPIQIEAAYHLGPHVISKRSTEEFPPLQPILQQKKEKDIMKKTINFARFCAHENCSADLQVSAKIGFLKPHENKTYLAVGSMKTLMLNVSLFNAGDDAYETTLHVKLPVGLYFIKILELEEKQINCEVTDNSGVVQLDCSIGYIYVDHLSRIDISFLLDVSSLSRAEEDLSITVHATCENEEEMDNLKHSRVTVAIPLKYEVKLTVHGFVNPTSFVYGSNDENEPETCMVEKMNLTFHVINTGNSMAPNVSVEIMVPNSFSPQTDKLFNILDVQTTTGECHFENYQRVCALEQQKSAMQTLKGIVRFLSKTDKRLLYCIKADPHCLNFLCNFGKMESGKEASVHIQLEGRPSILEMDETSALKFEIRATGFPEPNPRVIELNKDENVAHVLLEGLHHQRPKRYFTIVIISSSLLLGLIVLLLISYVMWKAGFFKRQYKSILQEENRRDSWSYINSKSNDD

A short description of assay [8]: superoxide lowering in aged yeast cells, pilot screen, validation compound set (AID 2706;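 active = superoxide response below 65% of plate, a cut near 3 SD across the whole screen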;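 note: yeast exposed to compound for one week at 30 degrees C before staining; 100% = mean of all compound wells on the same plate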). The following applies: S. cerevisiae aging, superoxide DHE fluorescence; at 10 µM; stronger effect = lower value.
Assay [9] deals with Beta-adrenergic receptor kinase 1 (Homo sapiens) (UniProt P25098). Kind of assay: GRK2 binders displacing RNA aptamer, biochemical, validation, human GRK2, bead flow cytometry (AID 488806;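 active = aptamer binding inhibition above 30%, about 3 SD of noise from non-fluorescent compounds; inactive = inhibition at or below 30%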). The following applies: bead-bound GRK2, FAM-aptamer displacement, at 10 µM, stronger effect = higher value.
Chain of Beta-adrenergic receptor kinase 1 (Homo sapiens) (P25098 whole entry, looked up): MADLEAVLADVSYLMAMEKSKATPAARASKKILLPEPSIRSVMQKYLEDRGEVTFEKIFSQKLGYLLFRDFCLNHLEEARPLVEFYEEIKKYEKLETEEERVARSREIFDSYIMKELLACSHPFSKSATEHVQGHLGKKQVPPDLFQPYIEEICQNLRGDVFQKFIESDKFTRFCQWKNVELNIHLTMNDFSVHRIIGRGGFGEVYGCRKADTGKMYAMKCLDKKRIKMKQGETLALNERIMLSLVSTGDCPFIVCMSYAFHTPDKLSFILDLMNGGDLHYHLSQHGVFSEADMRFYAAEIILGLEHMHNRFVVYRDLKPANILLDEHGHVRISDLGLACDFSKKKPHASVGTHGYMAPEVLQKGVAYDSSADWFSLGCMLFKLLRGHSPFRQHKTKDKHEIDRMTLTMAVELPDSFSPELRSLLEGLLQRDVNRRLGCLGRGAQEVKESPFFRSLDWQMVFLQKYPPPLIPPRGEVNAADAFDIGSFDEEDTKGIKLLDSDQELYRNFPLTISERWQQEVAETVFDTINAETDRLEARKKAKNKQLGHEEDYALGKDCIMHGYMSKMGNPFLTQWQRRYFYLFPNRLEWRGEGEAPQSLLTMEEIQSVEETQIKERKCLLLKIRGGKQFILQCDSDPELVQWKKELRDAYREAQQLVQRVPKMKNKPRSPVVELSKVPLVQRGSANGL
Assay [10] has as its target Beta-2 adrenergic receptor (Homo sapiens) (UniProt P07550). Kind of assay: beta2AR agonists driving receptor internalization, pilot screen, cell-based, FAP fluorogen, flow cytometry, validation set (AID 504459;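 active = percent response above 42, roughly 3 SD of non-fluorescent test compounds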;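 note: agonist-driven loss of surface beta2AR via internalization measured by FAP dye flow cytometry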). The settings on record: Am2.2-beta2AR cells, FAP surface receptor flow cytometry; at 10 µM; stronger effect = higher value.
In assay [11] the target is AP-2 complex subunit beta (Homo sapiens) (UniProt P63010). Kind of assay: inhibitors of arrestin peptide binding to AP2, pilot screen, biochemical, validation set, GST-AP2 beads, flow cytometry (AID 504541;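 active = inhibition above 54%, about 3 SD of non-fluorescent compounds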;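 note: AP2 carries R879A mutation and is captured from E. coli lysate; bead-bound FITC arrestin peptide fluorescence measuring arrestin peptide binding to AP2; 0% = DMSO wells and 100% = excess unlabeled arrestin peptide control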). The following applies: FITC arrestin peptide, at 10 µM, stronger effect = higher value, AP2 beta2 appendage fragment, R879A mutant.
Chain of AP-2 complex subunit beta (Homo sapiens) (P63010 whole entry, looked up, the tested form may be a part, one chain of several): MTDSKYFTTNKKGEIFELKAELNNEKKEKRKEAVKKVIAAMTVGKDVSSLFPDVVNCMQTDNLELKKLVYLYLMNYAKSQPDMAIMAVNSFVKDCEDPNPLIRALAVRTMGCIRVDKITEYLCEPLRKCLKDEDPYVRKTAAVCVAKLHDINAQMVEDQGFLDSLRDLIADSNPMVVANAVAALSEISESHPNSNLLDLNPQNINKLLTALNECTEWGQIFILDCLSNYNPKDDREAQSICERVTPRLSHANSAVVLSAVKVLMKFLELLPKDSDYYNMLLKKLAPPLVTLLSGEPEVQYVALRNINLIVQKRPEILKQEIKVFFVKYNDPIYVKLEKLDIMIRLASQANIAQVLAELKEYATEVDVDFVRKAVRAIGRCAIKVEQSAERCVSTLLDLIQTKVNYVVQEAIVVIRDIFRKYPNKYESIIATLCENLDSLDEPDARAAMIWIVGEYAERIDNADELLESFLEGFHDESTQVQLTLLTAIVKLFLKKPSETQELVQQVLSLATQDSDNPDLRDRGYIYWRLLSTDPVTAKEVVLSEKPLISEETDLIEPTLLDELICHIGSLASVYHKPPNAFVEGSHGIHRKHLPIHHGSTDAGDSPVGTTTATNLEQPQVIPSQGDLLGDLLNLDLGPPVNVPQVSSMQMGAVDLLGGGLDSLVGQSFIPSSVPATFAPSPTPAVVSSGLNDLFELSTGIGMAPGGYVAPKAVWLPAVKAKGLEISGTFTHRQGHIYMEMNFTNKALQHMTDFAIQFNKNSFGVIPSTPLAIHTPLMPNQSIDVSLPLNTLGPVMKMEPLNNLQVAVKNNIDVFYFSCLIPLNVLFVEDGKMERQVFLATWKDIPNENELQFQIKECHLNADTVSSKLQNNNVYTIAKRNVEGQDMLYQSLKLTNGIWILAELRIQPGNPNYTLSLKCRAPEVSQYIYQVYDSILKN
A short description of assay [12]: yeast V-ATPase proton transport modulators, S. cerevisiae, pHLuorin, HTS validation (AID 504600).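 Note: plate controls were DMSO for no effect and reference compound for full effect.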 The following applies: S. cerevisiae pHLuorin cytosolic pH, at 10 µM, stronger effect = higher value.
In assay [13] the test system is anti-desmoglein-3 scFv antibody binding to human DSG3. Kind of assay: inhibitors of anti-DSG3 scFv binding to DSG3, pilot screen, biochemical, validation compound set, bead-based, flow cytometry (AID 588368;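 active = binding below the plate cutoff, the plate median minus 3 SD, with a reading above zero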;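 note: signal is the median channel fluorescence of bead-bound GFP antibody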). The following applies: Protein G beads, DSG3-Fc, scFv-GFP binding, at 10 µM, stronger effect = lower value.
Assay [14] is described as follows: inhibitors of fungal efflux pumps CDR1, CDR2, MDR1, pilot screen, validation compound set, multiplex, phenotypic (AID 588506;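 active = efflux inhibition above 0.42, the validation set average plus 4 SD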;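 note: Nile Red retained in cells so higher fluorescence means more efflux inhibition; 0 = negative control wells and 1 = enniatin B 25 µM full block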). The following applies: S. cerevisiae pump-expressing triplex, Nile Red efflux flow cytometry; at 10 µM; stronger effect = higher value; the pumps come from Candida albicans.
For assay [15], the target named is ATP-binding cassette sub-family B member 6 (Homo sapiens) (UniProt Q9NP58). Kind of assay: ABCB6 transporter inhibitors, pilot screen, K562-ABCB6 cells, flow cytometry, validation set (AID 588550;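 active = inhibition above the screen-wide mean plus 3 SD, about 51%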;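 note: 0% = DMSO wells and 100% = benzethonium chloride 70 µM positive control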). The settings on record: K562-ABCB6 porphyrin accumulation, 1 h, at 10 µM, stronger effect = higher value.
Chain of ATP-binding cassette sub-family B member 6 (Homo sapiens) (Q9NP58 whole entry, looked up): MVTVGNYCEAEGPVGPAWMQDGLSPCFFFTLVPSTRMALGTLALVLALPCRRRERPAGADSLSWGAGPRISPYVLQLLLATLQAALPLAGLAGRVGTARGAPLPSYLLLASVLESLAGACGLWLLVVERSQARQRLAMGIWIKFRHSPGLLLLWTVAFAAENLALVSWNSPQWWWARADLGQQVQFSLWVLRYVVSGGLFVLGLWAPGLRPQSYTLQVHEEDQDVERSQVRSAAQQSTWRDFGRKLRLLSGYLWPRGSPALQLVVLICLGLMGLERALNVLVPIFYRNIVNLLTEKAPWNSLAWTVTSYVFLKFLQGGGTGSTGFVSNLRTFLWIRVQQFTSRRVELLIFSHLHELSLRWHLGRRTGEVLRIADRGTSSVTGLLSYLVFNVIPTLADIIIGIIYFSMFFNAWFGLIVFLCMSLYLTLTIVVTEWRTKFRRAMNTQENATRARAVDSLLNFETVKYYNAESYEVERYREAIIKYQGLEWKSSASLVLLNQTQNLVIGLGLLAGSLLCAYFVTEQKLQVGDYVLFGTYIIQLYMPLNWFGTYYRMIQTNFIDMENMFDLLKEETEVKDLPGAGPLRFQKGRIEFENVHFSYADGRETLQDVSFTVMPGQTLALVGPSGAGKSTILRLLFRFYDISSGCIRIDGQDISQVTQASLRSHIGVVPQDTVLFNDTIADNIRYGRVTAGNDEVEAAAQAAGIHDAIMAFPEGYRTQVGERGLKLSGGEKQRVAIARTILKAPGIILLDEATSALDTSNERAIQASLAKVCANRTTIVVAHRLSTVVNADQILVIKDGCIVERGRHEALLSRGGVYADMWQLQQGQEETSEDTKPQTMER
The nature of assay [16]: promoters of myeloid differentiation in arrested cells, primary screen, cell-based, GFP/MAC1 double positive, flow cytometry, validation set (AID 588685;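 active = differentiation response of at least 50%, scaled between solvent and reference control, from cells with both markers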;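 note: compound exposure lasts four days before antibody staining and flow analysis; 0% = DMSO wells and 100% = 5 µM fulvestrant positive control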). The settings on record: ER-HoxA9 marrow cells, stronger effect = higher value, normalized: vehicle 0, fulvestrant 100.

Results filed as inconclusive are left out. Calls of active or inactive are those of the source. Cut-off read from the data, not from the text of the source, unless noted: active = response above about 15%; inactive = the rest.

Chain of Beta-2 adrenergic receptor (Homo sapiens) (P07550 whole entry, looked up): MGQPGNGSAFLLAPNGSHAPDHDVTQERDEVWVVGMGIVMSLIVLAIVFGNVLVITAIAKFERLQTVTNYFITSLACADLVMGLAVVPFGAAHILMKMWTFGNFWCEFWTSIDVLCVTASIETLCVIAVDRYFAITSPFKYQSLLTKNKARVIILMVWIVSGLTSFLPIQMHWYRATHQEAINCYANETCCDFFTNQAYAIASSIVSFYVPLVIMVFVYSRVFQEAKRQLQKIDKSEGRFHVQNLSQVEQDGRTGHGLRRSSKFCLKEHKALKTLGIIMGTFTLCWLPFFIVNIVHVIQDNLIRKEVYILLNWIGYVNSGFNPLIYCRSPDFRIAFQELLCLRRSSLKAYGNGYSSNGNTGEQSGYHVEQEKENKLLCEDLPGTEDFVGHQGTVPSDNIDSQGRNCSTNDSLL

Usually inhibition stands for the change of the read-out against control, counted positive when it falls. With `COc1cc(CNCCc2ccccc2F)ccc1OCC(=O)N1CCCCC1`, the percent of DMSO control GFP in [1] is 98.6% (inactive). The GFP response vs DMSO in assay [2] was 104% (inactive); in assay [4] it was 114% (inactive). The percent response of DMSO control in assay [3] was 96.7% (inactive). The GFP response, % of DMSO in [5] is 100% (inactive). This compound also yielded a double positive events in [6] of 57.8%. Besides, the vesicle binding response in assay [6] was 196% (inactive). Besides, the inhibition in [7] is -1.79% (inactive); in [11] it was 22.6% (inactive); in assay [15] it was 2% (inactive). Moreover, the superoxide response (% of plate) in [8] was 103% (inactive). Moreover, in [9], the aptamer binding inhibition is -1% (inactive). For the same compound, the response was -8.73% (inactive) in assay [10] and -3.26% (inactive) in assay [12]. Besides, the binding (% of control) in assay [13] was 98.2% (inactive). In [14], the efflux inhibition (fraction of control) was -0.35 (inactive). Further, the differentiation response in assay [16] is 29.6% (inactive).
Turning to `COc1cc(OC)c(-c2nc3cnccc3n2C)cc1OC`, in assay [1], the percent of DMSO control GFP was 104% (inactive). Also, the GFP response vs DMSO in [2] was 100% (inactive); in [4], 103% (inactive). The percent response of DMSO control in assay [3] was 115% (inactive). Besides, the GFP response, % of DMSO in assay [5] is 102% (inactive). Besides, in assay [6], the double positive events was found to be 61.8%. Further, the vesicle binding response in assay [6] was 192% (inactive). For the same compound, the inhibition in [7] is -4.6% (inactive); in assay [11], -2.31% (inactive); in assay [15] it was -11% (inactive). Moreover, in assay [8], the superoxide response (% of plate) was 97% (inactive). Besides, in assay [9], the aptamer binding inhibition was 0% (inactive). Besides, the response in assay [10] is -4.1% (inactive); in assay [12], 4.97% (inactive). The binding (% of control) in assay [13] was 97.6% (inactive). Further, the efflux inhibition (fraction of control) in assay [14] was -0.01 (inactive). Moreover, the differentiation response in assay [16] is 3.18% (inactive).
Turning to `O=C1CCc2cc(OCCCCc3nnnn3C3CCCCC3)ccc2N1`, in assay [1], the percent of DMSO control GFP was 92.4% (inactive). The GFP response vs DMSO in [2] is 136% (inactive); in assay [4], 85.3% (inactive). Moreover, the percent response of DMSO control in assay [3] was 101% (inactive). Moreover, the GFP response, % of DMSO in [5] is 92.2% (inactive). This compound returned a double positive events in [6] of 67%. In assay [6], the vesicle binding response was 194% (inactive). The values for the inhibition in [7], in [11] and in [15] were -5.18% (inactive), -4.26% (inactive) and 11% (inactive), respectively. In addition, in [8], the superoxide response (% of plate) is 102% (inactive). The aptamer binding inhibition in [9] is 6% (inactive). For the same compound, the response in assay [10] was -6.49% (inactive); in assay [12], -1.32% (inactive). Moreover, in assay [13], the binding (% of control) was 96.9% (inactive). Besides, in [14], the efflux inhibition (fraction of control) is -0.09 (inactive). The differentiation response in [16] is 8.19% (inactive).
For the compound `COc1c2c(nc3occc13)C(CC=C(C)C)(OC)C(O)CC2` (stereo not drawn), the percent of DMSO control GFP in assay [1] is 89.1% (inactive). Besides, the values for the GFP response vs DMSO in assay [2] and in assay [4] were 131% (inactive) and 95.7% (inactive), respectively. The percent response of DMSO control in assay [3] is 110% (inactive). Further, the GFP response, % of DMSO in [5] is 98.2% (inactive). In addition, the double positive events in assay [6] is 63.2%. For the same compound, the vesicle binding response in assay [6] is 144% (inactive). In addition, the inhibition in assay [7] was -4.21% (inactive); in assay [11] it was -9.37% (inactive); in [15] it was 11% (inactive). For the same compound, the superoxide response (% of plate) in assay [8] was 95.4% (inactive). In [9], the aptamer binding inhibition is 6% (inactive). Further, the response in assay [10] is 3.58% (inactive); in [12] it was -1.04% (inactive). The binding (% of control) in assay [13] was 103% (inactive). In addition, the efflux inhibition (fraction of control) in [14] is 0.01 (inactive). Also, the differentiation response in [16] is 3.28% (inactive).

Source of the values: PubChem BioAssay.
